Our source for the growth values is PubChem BioAssay (NCI).

Common to all, as to assay: NCI-60 one-dose screen, 48 h (100 = growth as untreated, 0 = no growth, -100 = all killed)
Common to all, as to conditions: 10 µM unless noted

The test system of assay [1] is NCI-H23 lung.
The subject of assay [2] is NCI-H226 lung.
Assay [3] relates to NCI-H322M lung.
Assay [4] has as its system HOP-62 NSCLC.
In assay [5] the test system is NCI-H460 lung.
Assay [6] relates to NCI-H522 lung.
For assay [7], the system named is A549/ATCC NSCLC.
For assay [8], the system named is 786-0 renal.
The subject of assay [9] is COLO 205 colon.
Assay [10] deals with HOP-92 NSCLC.

This is part of a sample that, as a whole, favours compounds with a hit. Of some 83,000 tested, about 20% had one in any assay.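 Assay: single dose, 48 h. Readout: percent growth (0 = no net growth; negative = cell death). Active: <10.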 Values without a mark were called inactive. The source made the active and inactive calls.

`CSC1=N/C(=C\c2cccc(OCc3ccc(Cl)cc3)c2)C(=O)N1`: the growth in assay [1] was 82.8%; in assay [2], 75%; in assay [3], 87.2%; in [4], 99.4%; in assay [5], 81.3%; in assay [6] it was 48%. The growth in assay [7] was 83.4%; in assay [8], 83.8%; in assay [9], 82.8%.
Turning to `Cc1ccncc1NC=O`, the growth is 101% in assay [1]; 101% in assay [2]; 102% in assay [3]; 109% in assay [4]; 106% in [5]; 99.1% in [6]. Further, the growth in assay [7] is 102%; in [8] it was 103%; in [9] it was 110%.
As to `Nc1c(C(=O)Nc2cccc(Cl)c2)sc2nc3c(cc12)C(=O)CCC3`, the growth in assay [1] is 38%; in assay [2] it was 57.9%; in [3], 71.8%; in [4] it was 47%; in assay [5] it was 10.3%; in [6] it was 14.6%. The growth was 28.2% in assay [7], 47.7% in assay [8] and 10.2% in assay [9].
For `COc1ccc(CC2c3cc(OC)c(OC)cc3CC[N+]2(C)CCC(=O)OCCCCCOC(=O)CC[N+]2(C)CCc3cc(OC)c(OC)cc3C2Cc2ccc(OC)c(OC)c2)cc1OC` (stereo not given), the growth in assay [1] is 93.4%; in [2] it was 76.3%; in [3] it was 90.9%; in [4], 100%; in assay [5], 100%; in assay [6], 86.1%. In addition, the figures for the growth in assay [7], in assay [8] and in [9] were 101%, 103% and 112%, respectively.
On to `C=C1C(=O)O[C@H]2[C@H]1CC/C(COC(=O)NCc1c[nH]c3ccc(OC)cc13)=C\CC[C@@]1(C)O[C@@H]21`, for which the growth in assay [1] was 51.6%; in [2], 27.9%; in assay [3] it was 84.9%; in assay [4] it was 49.2%; in [5], 33.7%; in assay [6] it was -72.8% (active). In addition, the growth in [7] was 29.6%; in [8], -59.2% (active); in assay [9] it was -69.2% (active).
In the case of `CS(=O)(=O)c1ccc(C(=O)N/N=C/c2cccc3ccccc23)cc1`, the growth was 89.6% in assay [1]; 83.7% in [2]; 93.9% in [3]; 74.9% in assay [4]; 66.8% in [5]; 4.48% (active) in assay [6]. Also, the growth is 41.3% in assay [7], 90.9% in assay [8] and 85.7% in assay [9].
In the case of `CCCCCCCCCCCC1=NC(C)(C)CN1C(C)C`, the growth in assay [1] was 49.8%; in [2], 89.1%; in assay [3], 97.7%; in assay [4], 54.6%; in [5] it was 50.4%; in assay [6], 43%. Besides, the growth in [7] is 61.1%; in assay [8], 54.5%; in assay [9], -53.7% (active).
With `CCCCCCCC/C=C/CCCCCCCC1=NC(C)(C)CN1C(C)C`, the growth in assay [1] is -2.44% (active); in assay [2], 61.4%; in assay [3], 76.8%; in assay [4], -79.6% (active); in assay [5] it was -45.9% (active); in assay [6], -57.6% (active). Moreover, the growth was 15.7% in assay [7] and -67.3% (active) in assay [9].
As for `CC(C)(C)[Si](C)(C)OC1[C@@H](O[Si](C)(C)C(C)(C)C)[C@@H](CNC(=O)NC(=O)NC(=O)CI)O[C@H]1n1cnc2c(NC(=O)Nc3ccccc3)ncnc21` (stereo not given in full), the growth in [1] was -51.8% (active); in assay [2], 108%; in assay [3], 111%; in [4], 2.91% (active); in assay [5] it was 78.8%; in assay [6], -80.4% (active). Further, the growth in assay [7] was 65.5%; in assay [8], 7.17% (active); in [9], 45.2%.
For `O/N=C/c1ccncc1`, the growth in assay [1] is 101%; in assay [2], 107%; in assay [3] it was 110%; in assay [4], 104%; in [5] it was 106%; in assay [6], 83.7%. The growth is 96.5% in assay [7], 109% in assay [8] and 108% in [9].
For `CCOC(=O)C(Cc1ccccc1)n1c(O)c(/C=N/c2ncc(Cc3ccc(Cl)cc3Cl)s2)sc1=S` (stereo not given), the growth in assay [1] is 11%; in assay [2], 15.5%; in assay [3] it was 15.7%; in assay [4], 8.75% (active); in assay [5], 2.04% (active); in [6], -23.2% (active). Further, the growth in assay [7] was 4.36% (active); in assay [8] it was 17.9%; in assay [9] it was -87% (active).
`CCCCCCCCCCCCCCCC1=NCCN1`: the growth in [1] is 72.5%; in assay [2], 80.6%; in assay [3], 76.6%; in assay [4], 55.3%; in [5], 32.5%; in assay [6] it was 74%. Also, the growth in assay [7] is -15.4% (active); in assay [8] it was 78.8%; in [9] it was -70.8% (active).
`Cc1cccc2nc3ccccc3c(Nc3ccc(NS(C)(=O)=O)cc3)c12`: the growth was 57.8% in assay [1]; 92.8% in assay [3]; 35.2% in [4]; 10.1% in [5]; -3.43% (active) in assay [10]; 38.2% in [8]. In addition, the growth in assay [9] was 51.1%.
Take `Cc1nn(-c2cccc(Cl)c2)c(C)c1N=Nc1ccc(Br)cc1`: the growth was 96.9% in [1]; 102% in assay [3]; 86.9% in assay [4]; 103% in assay [5]; 68.6% in assay [6]; 66.1% in assay [7]. Also, the growth in assay [8] is 89.7%; in [9], 102%.
Consider `CCCCCCCCCCCC1=NC(C)(C)CN1CCO`, for which the growth was 65.1% in assay [1]; 87.7% in [3]; 56.4% in assay [4]; 46.2% in assay [5]; 69.2% in assay [6]; 89.9% in assay [7]. For the same compound, the growth was 70.4% in [8] and -57.7% (active) in assay [9].
